Measurements as given in PubChem BioAssay (EPA / NIEHS).
Where “and” joins values, the source holds several entries; their conditions need not be identical. Equal values may be shown once. Results filed as inconclusive are left out. Calls of active or inactive are those of the source. How the source made its calls, unless noted: active means hit-call score of the fitted dose curve at least 0.9, where 1 is the maximum; inactive means score below 0.9.

Key:
[1] = target: Retinoic acid receptor RXR-alpha (Homo sapiens) (UniProt P19793); assay: ATG_RXRa_TRANS: Attagene TRANS-FACTORIAL HepG2 Assay for human Retinoid X Receptor alpha (RXRa) (AID 2283012; active means hit-call score of the fitted dose curve at least 0.9, where 1 is the maximum)
Procedure, shortened: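 Cells (HepG2) carried transiently transfected GAL4-responsive reporter units. Following a 24 h chemical incubation, reporter mRNA induction was read via RT-PCR fragment analysis; DMSO served as negative control and baseline.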

[2] = target: human Retinoid X Receptor beta (RXRb), RXRB (gene 6257) (UniProt P28702); assay: ATG_RXRb_TRANS: Attagene TRANS-FACTORIAL HepG2 Assay for human Retinoid X Receptor beta (RXRb) (AID 2283013; active means hit-call score of the fitted dose curve at least 0.9, where 1 is the maximum)
Procedure, shortened: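 Multiplexed TRANS reporter assay in HepG2; 24 h dosing; reporter mRNA by RT-PCR/CE fluorescence; gain-of-signal relative to DMSO.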

[3] = target: human Thyroid Receptor alpha (THRa1), THRA (gene 7067) (UniProt P10827); assay: ATG_THRa1_TRANS: Attagene TRANS-FACTORIAL HepG2 Assay for human Thyroid Receptor alpha (THRa1) (AID 2283014; active means hit-call score of the fitted dose curve at least 0.9, where 1 is the maximum)
Procedure, shortened: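 Reporter transcript induction, read by capillary electrophoresis of 6-FAM-labelled RT-PCR products, reflects activity of a transfected THRa1-Gal4 fusion in HepG2 liver cells. Cells were dosed for 24 h; activity was fitted in the positive direction against DMSO.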

[4] = read-out: E-selectin (Homo sapiens) (UniProt P16581); assay: BSK_3C_Eselectin: BioMAP Diversity Plus: 3C Assay for Eselectin Biomarker Activity (AID 2283015); settings: primary human endothelial cells (HUVEC); actives raise or lower the signal
Procedure, shortened: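 ELISA read-out of E-selectin on endothelial monolayers after 24 h chemical treatment. Human umbilical vein primary cells served as the system, with DMSO defining baseline activity for bidirectional fitting.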

[5] = read-out: Monocyte Chemoattractant Protein-1 (MCP1), CCL2 (gene 6347); assay: BSK_3C_MCP1: BioMAP Diversity Plus: 3C Assay for Monocyte Chemoattractant Protein-1 (MCP1) Biomarker Activity (AID 2283017); settings: primary human endothelial cells (HUVEC); actives raise or lower the signal
Procedure, shortened: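 ELISA read-out of MCP-1 from human umbilical vein endothelial cell cultures harvested 24 h post-dosing. Gain or loss of signal was fitted relative to DMSO.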

[6] = read-out: Monocyte Chemoattractant Protein-1 (MCP1), CCL2 (gene 6347); assay: BSK_4H_MCP1: BioMAP Diversity Plus: 4H Assay for Monocyte Chemoattractant Protein-1 (MCP1) Biomarker Activity (AID 2283018); settings: primary human endothelial cells (HUVEC); actives raise or lower the signal
Procedure, shortened: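 Readout: MCP-1 ELISA on compound-treated HUVEC, sampled 24 h post-dosing. Baseline and negative control DMSO; bidirectional fit. Overt toxicity checked alongside by sulforhodamine B protein staining at time of biomarker measurement.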

[7] = read-out: Interleukin-8 (IL8), CXCL8 (gene 3576); assay: BSK_3C_IL8: BioMAP Diversity Plus: 3C Assay for Interleukin-8 (IL8) Biomarker Activity (AID 2283020); settings: primary human endothelial cells (HUVEC); actives raise or lower the signal
Procedure, shortened: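 Human vascular endothelial cells (umbilical vein) in the 3C system; IL-8 level detected by ELISA at 24 h post-dose, with DMSO as baseline.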

[8] = read-out: Human Leukocyte Antigen - DR isotype (HLADR), HLA-DRA (gene 3122); assay: BSK_3C_HLADR: BioMAP Diversity Plus: 3C Assay for Human Leukocyte Antigen - DR isotype (HLADR) Biomarker Activity (AID 2283019); settings: primary human endothelial cells (HUVEC); actives raise or lower the signal
Procedure, shortened: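 ELISA readout of surface HLA-DR on human umbilical vein endothelium, taken 24 h after chemical treatment. Gain- and loss-of-signal were both fitted relative to DMSO.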

[9] = read-out: Interleukin-1 alpha (IL1a), IL1A (gene 3552); assay: BSK_BE3C_IL1a: BioMAP Diversity Plus: BE3C Assay for Interleukin-1 alpha (IL1a) Biomarker Activity (AID 2283016); settings: primary human bronchial epithelial cells; actives raise or lower the signal
Procedure, shortened: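 Cultures of primary human bronchial epithelial cells receive test chemical. After 24 h, IL-1a is quantified by ELISA, while parallel wells are fixed in TCA and SRB-stained for total protein. Changes in either direction are fitted relative to DMSO.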

Measured: AC50

E-selectin (Homo sapiens), sequence (P16581 whole entry, looked up): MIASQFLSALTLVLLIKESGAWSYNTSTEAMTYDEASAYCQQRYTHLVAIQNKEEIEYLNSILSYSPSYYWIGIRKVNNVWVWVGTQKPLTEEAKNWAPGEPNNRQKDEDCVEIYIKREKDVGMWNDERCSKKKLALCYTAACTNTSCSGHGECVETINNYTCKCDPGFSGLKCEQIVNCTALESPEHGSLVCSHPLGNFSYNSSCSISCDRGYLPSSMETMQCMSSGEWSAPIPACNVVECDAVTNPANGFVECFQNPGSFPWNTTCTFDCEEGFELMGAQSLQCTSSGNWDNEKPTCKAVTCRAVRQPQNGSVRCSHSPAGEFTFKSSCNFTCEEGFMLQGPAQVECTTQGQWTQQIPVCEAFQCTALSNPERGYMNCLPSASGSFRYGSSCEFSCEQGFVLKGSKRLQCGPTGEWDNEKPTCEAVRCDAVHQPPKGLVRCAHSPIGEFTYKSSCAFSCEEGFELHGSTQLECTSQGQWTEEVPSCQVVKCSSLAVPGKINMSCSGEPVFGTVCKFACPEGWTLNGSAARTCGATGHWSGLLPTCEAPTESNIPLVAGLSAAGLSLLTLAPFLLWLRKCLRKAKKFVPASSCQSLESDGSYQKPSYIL
Retinoic acid receptor RXR-alpha (Homo sapiens), sequence (P19793 whole entry, looked up, the tested form may be a part): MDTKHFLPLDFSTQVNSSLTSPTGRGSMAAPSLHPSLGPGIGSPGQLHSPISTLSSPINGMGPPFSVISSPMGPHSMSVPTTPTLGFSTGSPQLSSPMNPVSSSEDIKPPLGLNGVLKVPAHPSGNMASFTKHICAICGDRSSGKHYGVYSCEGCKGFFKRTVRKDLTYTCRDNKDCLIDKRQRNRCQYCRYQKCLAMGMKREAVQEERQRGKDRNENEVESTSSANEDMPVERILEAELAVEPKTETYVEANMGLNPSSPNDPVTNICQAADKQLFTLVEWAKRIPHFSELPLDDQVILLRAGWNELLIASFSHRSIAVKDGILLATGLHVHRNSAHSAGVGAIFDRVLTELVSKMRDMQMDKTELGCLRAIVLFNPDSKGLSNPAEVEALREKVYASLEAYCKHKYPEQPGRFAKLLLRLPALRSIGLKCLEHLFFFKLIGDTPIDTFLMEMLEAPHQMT
human Thyroid Receptor alpha (THRa1), THRA (gene 7067), sequence (P10827 whole entry, looked up, the tested form may be a part): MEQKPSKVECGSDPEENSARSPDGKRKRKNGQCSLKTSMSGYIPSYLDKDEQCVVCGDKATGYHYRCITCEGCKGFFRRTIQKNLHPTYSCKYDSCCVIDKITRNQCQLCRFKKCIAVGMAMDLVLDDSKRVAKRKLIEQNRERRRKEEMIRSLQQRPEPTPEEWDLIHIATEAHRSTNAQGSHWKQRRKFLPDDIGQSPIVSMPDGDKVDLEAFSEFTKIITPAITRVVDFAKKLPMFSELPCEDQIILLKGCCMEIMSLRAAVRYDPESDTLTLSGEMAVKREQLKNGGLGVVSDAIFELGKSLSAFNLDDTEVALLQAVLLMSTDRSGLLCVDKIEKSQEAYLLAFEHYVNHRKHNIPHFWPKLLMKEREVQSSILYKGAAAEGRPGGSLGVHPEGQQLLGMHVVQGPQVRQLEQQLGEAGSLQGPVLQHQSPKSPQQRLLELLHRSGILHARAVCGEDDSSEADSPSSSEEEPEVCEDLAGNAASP
human Retinoid X Receptor beta (RXRb), RXRB (gene 6257), sequence (P28702 whole entry, looked up): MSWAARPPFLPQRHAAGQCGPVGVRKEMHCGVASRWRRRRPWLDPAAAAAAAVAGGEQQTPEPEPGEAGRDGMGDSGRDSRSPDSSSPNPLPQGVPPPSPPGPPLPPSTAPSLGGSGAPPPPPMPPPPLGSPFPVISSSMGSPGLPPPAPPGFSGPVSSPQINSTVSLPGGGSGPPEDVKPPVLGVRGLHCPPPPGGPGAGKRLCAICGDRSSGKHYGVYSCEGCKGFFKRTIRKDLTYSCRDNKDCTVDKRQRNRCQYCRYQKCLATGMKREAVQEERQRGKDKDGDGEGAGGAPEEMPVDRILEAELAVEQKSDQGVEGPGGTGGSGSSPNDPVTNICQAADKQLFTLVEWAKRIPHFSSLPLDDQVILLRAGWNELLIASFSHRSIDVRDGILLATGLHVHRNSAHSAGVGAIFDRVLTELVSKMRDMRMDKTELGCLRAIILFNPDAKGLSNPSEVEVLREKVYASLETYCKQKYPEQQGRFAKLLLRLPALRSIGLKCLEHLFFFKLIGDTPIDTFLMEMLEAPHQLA

NCC(F)(F)C(F)(F)C(F)(F)C(F)(F)C(F)(F)C(F)(F)C(F)(F)F
not listed: [8] | [9]
inactive: all other assays above

CC[C@H](C)[C@@H](C(=O)O)n1sc2ccccc2c1=O
not listed: [1] | [8] | [9]
inactive: all other assays above

CC#C[C@]1(O)CC[C@H]2[C@@H]3CCC4=CC(=O)CCC4=C3[C@@H](c3ccc(N(C)C)cc3)C[C@@]21C
active: [4] 29.3 µM | [5] 36.3 µM | [6] 20 µM | [8] 37.7 µM | [7] 31.1 µM
inactive: [1] | [3]

CCCCCCCCCCCCc1ccccc1S(=O)(=O)O
active: [2] 9.1 µM | [9] 14.3 µM
not listed: [3] | [8]
inactive: all other assays above

CCCOC(=O)c1ccc(O)cc1
not listed: [1] | [9]
inactive: all other assays above

FC(F)(I)C(F)(F)C(F)(F)C(F)(F)C(F)(F)C(F)(F)I
active: [2] 20.5 µM | [9] 30 µM [middle of 5 runs]

OC1CCCCC1
not listed: [9]
inactive: all other assays above

CCCCCCC(=O)O
not listed: [2] | [8]
inactive: all other assays above

COc1ccc([N+](=O)[O-])cc1N
not listed: [2] | [8]
inactive: all other assays above

c1ccc2c(c1)Cc1ccccc1-2
active: [2] 61.7 µM
not listed: [3]
inactive: all other assays above

CCCCCCCCOC(=O)CCCCCCCCC(=O)OCCCCCCCC
not listed: [9]
inactive: all other assays above

Cc1oc(-c2ccccc2)nc1CCOc1ccc(C[C@H](Nc2ccccc2C(=O)c2ccccc2)C(=O)O)cc1
inactive: [1]
active: [4] 31.1 µM | [5] 32.5 µM | [6] 20 µM | [7] 28.5 µM

CC(O)CO (stereo unspecified)
not listed: [2] | [3]
inactive: all other assays above

NC(=O)N(O)[C@@H]1C=C[C@H](Oc2cccc(Oc3ccc(F)cc3)c2)C1
inactive: [2] | [4] | [5] | [6] | [7]

CC1=C(/C=C/C(C)=C/C=C/C(C)=C/C(=O)O)C(C)(C)CCC1
active: [4] 20 µM
inactive: [3] | [5] | [6] | [7]

Oc1cccc(O)c1
not listed: [2] | [3]
inactive: all other assays above

COc1cc(CCC(=O)CC(=O)CCc2ccc(O)c(OC)c2)ccc1O
inactive: [2] | [3]

COCC(C)O (stereo unspecified)
not listed: [1] | [8]
inactive: all other assays above

CC(=O)NC1(c2cccc(F)c2)CCN(CC[C@@]2(c3ccc(Cl)c(Cl)c3)CN(c3ccccc3)C(=O)CO2)CC1
inactive: [6]
active: [1] 49.7 µM | [3] 59.9 µM | [4] 30.7 µM | [5] 23.5 µM | [7] 17.8 µM

CC(C)(C)c1cc(C(C)(C)C)c(O)c(C(C)(C)C)c1
active: [1] 217 nM and 1.04 µM | [2] 18.6 nM and 320 nM
not listed: [9]
inactive: all other assays above
